Rows were chosen to be rich in hits. Some 19% of all compounds tested hit in one or more screens of this group.
HT1080-NT tox – kills 2HG-producing HT-1080-NT fibrosarcoma cells | HT-1080-NT fibrosarcoma viability, CellTiter-Glo ATP luminescence, 48 h | Potency, µM (highest dose often 46.1 µM), without a hit: at the top dose activity, negative = less viability, hits mostly cytotoxic | hit rate 1.6% among 360,000;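 also: NT is the 2HG producing partner of a matched IDH1 knockdown line; potency is read from the fitted curve at half-maximal effect; 0% = DMSO-treated cells and -100% = media-only wells without cells; nearly all actives have a fitted effect of over 55% in size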
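Luminescent CellTiter-Glo readout after 48 hours of compound exposure at 37 degrees C defined viability of HT-1080-NT cells. Activity was normalized to DMSO wells and cell-free media wells; concentration-response curves were fitted and assigned curve classes.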
HT1080 IDH1KD tx – kills HT-1080 cells with IDH1 knockdown; Potency, µM (doses to about 46.1 µM), for inactives: top-dose activity, negative = toxicity, usual class: cytotoxic; hit rate 2% among 360,000; HT-1080 IDH1 knockdown viability, ATP luminescence, 48 h;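 also: potency is read from the fitted curve at half-maximal effect; 0% = DMSO wells and -100% = cell-free medium wells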
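Assay cells: HT-1080 with IDH1 knockdown, 750 per well, RPMI/5% FBS. Exposure: 48 h at 37 °C following 2 h pre-incubation. Read: CellTiter-Glo luminescence; fitted concentration-response, curve class assigned.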
IL-1B inflam inh – inflammasome signaling inhibition, IL-1 beta readout; THP-1 LPS/ATP IL-1B secretion, AlphaLISA, 16 h; stronger effect = lower value; activity change, % at 57.5 µM; hit rate 4.7% among 360,000; AID 743279; in the data active = activity change below about -50%; inconclusive = mostly about -30% to -49%
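Secreted IL-1B measured by AlphaLISA bead assay after 16 h compound exposure of THP-1 cells; compounds (final up to 57.5 uM) added 1 h before LPS (250 ng/mL) and ATP (1.25 mM) stimulation; lower signal means less secretion.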
DT40 TDP1 CPT – growth inhibition of DT40 Tdp1-/-;hTDP1 cells with camptothecin (screen for TDP1 inhibitors). Potency, µM (series often up to 46.2 µM), without a hit: at the top dose activity change, negative = growth inhibition, usual class: inhibitors. chicken DT40 Tdp1-/-;hTDP1 cells + 20 nM CPT, ATP luminescence, 48 h. hit rate 12% among 420,000; also: potency is read from the fitted curve at half-maximal effect; nearly all actives have a fitted effect of over 55% in size
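Chicken DT40 Tdp1-/- cells complemented with human TDP1, 400 cells/well, exposed to compounds plus 20 nM camptothecin for at least 48 h at 37 C; viability read as ATP content by CellTiter-Glo luminescence.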
DT40 TDP1 no CPT – qHTS for Inhibitors of human tyrosyl-DNA phosphodiesterase 1 (TDP1): qHTS in cells in absence of CPT; DT40 Tdp1-/- hTDP1 cells, no CPT, ATP luminescence, 48 h; Potency, µM (series often up to 46.2 µM), without a hit: at the highest dose activity change, negative = growth inhibition, most hits filed as inhibitors; hit rate 15% among 420,000; AID 686978, 2013; also: potency is read from the fitted curve at half-maximal effect; nearly all actives have a fitted effect of over 55% in size
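Compound effects on proliferation are scored in DT40 Tdp1-/-;hTDP1 cells in the absence of CPT. ATP levels (CellTiter-Glo luminescence) are recorded after a ≥48 hr, 37 °C incubation.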
An asterisk follows results filed as active; i = inactive; u = inconclusive; x = not tested or not shown; [ ] = remark or other dose. Unless noted, calls follow the shape of the dose curve; as a rule, active = well fitted curve in the direction sought with a large enough effect; inconclusive = small, poorly fitted or top-dose-only effect, or another doubt; inactive = no such curve, though single readings can be large; an effect the other way counts as inactive or inconclusive. Unless noted, % is scaled to controls: 0 for no effect and ±100 for the full control effect.

SMILES	HT1080-NT tox	HT1080 IDH1KD tx	IL-1B inflam inh	DT40 TDP1 CPT	DT40 TDP1 no CPT
COc1ccccc1NC(=O)c1cc2c(C)nn(-c3ccccc3)c2s1	x	x	x	u	23µM*
Cc1ccc(C)c(NC(=O)CS(=O)(=O)c2cn(C)c3ccccc23)c1	1%	-26%	13	-17%	-15%
CC(=O)c1c(C)[nH]c(C(=O)Nc2ccc(F)c(F)c2F)c1C	-11%	-3%	40	3%	-12%
COc1cccc(-c2sc3ccccc3c2-c2ccc(OCCN(C)C)cc2)c1	u	16µM*	u	u	18µM*
C=CCCC(=O)Nc1ccc(Br)cn1	u	u	-14	u	18µM*
O=C1CCC(C(=O)Nc2cccc(S(=O)(=O)Nc3ccccc3F)c2)=NN1	u	2%	-12	18µM*	13µM*
O=C(C1Cc2ccccc2CN1S(=O)(=O)c1ccccc1[N+](=O)[O-])N1CCOCC1 (stereo unspecified)	18%	-2%	4	21µM*	u
Cc1cccc(NS(=O)(=O)c2ccc(C)c(C(=O)NCC(c3cccs3)N3CCOCC3)c2)c1 (stereo unspecified)	3%	0%	0	u	16µM*
CCCCN(C)c1c(C)nc2ccc(C(=O)N(C)Cc3ccco3)cn12	-1%	-8%	-3	u	18µM*
CC1CCCCN1Cc1c(O)ccc2c(=O)c(-c3ccc(Br)cc3)coc12 (stereo unspecified)	2%	-2%	u	u	-11%
O=C(c1cccs1)N1C[C@@H](n2cc(C3CC3)nn2)[C@H](O)C[C@@H]1c1ccc(Cl)cc1	-13%	-8%	-2	-9%	u
CN(C)c1ccc(/C=C/c2cc3ccccc3cn2)cc1	x	x	x	0.45µM*	0.45µM*
CCOc1cccc(CC(=O)N2CCc3c([nH]c4ccccc34)C2c2ccc(SC)cc2)c1OCC (stereo unspecified)	x	x	x	-26%	u
COc1ccc(NCc2ccc([N+](=O)[O-])s2)cc1	-5%	-25%	-71*	u	21µM*
COc1ccc(CCNc2ccncn2)cc1OC	6%	-3%	22	-25%	-26%
Cc1cc(C(=O)C(=O)O)c(C)n1-c1ccc(Cl)cc1	7%	-3%	2	24%	-15%
CC(C)C[C@@H](CN1CCC[C@H]1CN1C(=O)C(=O)NC[C@@H]1Cc1ccccc1)N1C[C@H](Cc2ccc(O)cc2)N(CCc2ccccc2)C(=O)C1=O	u	u	-17	u	u
O=C(NCCn1ccc2ccccc21)c1ccc(S(=O)(=O)N2CCCCC2)cc1	-16%	-12%	20	u	23µM*
CS(=O)(=O)N(CC(=O)NCCSCc1ccccc1)c1ccccc1Br	9%	7%	0	u	u
COc1ccc(C)cc1NC(=O)CSCc1ccccc1C	14%	22%	-4	-26%	u
CCOc1ccccc1NC(=O)CSc1n[nH]c(N)n1	4%	13%	7	5%	14%
Nc1ccccc1N=c1ssnc1Cl	-14%	-1%	21	u	u
COc1ccc(-c2cccc3c2NC(=O)C3=O)cc1OC	8%	6%	38	18µM*	15µM*
CCN1CCc2c(sc(NC(=O)c3ccc(S(=O)(=O)N4CCCCCC4)cc3)c2C(=O)NC)C1	3%	6%	i	u	u
C=CCN=c1scc(-c2ccco2)n1/N=C/c1ccc(O)c(O)c1O	u	-24%	-51*	10µM*	5.8µM*
SMILES	HT1080-NT tox	HT1080 IDH1KD tx	IL-1B inflam inh	DT40 TDP1 CPT	DT40 TDP1 no CPT
O=C(/C=C/c1ccccc1)Nc1ccc(Br)cn1	6.5µM*	5.2µM*	0	2.3µM*	2.3µM*
O=C(Cc1ccc(Cl)cc1)c1c[nH]c(C(=O)NCc2cccnc2)c1	-15%	u	0	1%	-4%
C[C@H]1CN(C2CCCCC2)C(=O)[C@@H]1CC(=O)Nc1ccccc1	17%	9%	u	-5%	-29%
O=C(NCc1ccccc1)c1cc(-c2ccco2)on1	4%	0%	-11	-23%	u
COc1ccc(NC(=O)CN(C)C(=O)Cc2c[nH]c3ccccc23)cc1	0%	-7%	-4	-5%	-22%
CC1=C(C(=O)N2CCCCCC2)CC(CC(=O)NCc2cccc3ccccc23)C(=O)N1CCC1=CCCCC1 (stereo unspecified)	u	u	-63*	u	u
COc1ccc2cc([C@H](C)C(=O)N(C)Cc3ccccc3N3CCCC3)ccc2c1	u	u	-8	23µM*	26µM*
Cc1cc(=O)n2[nH]cc(C(=O)O)c2n1	0%	-4%	-16	u	-8%
Cc1cc(C(=O)CCC(=O)N(C)CC(=O)Nc2c(Cl)cccc2Cl)c(C)s1	4%	2%	13	-24%	12µM*
CC1CC[C@@]2(OC1)OC1CC3C4CC[C@@H]5CC(O)CC[C@@]5(C)C4CC[C@]3(C)C1C2C (stereo partly specified)	x	x	x	3%	-4%
CCC(=O)c1c[nH]c(C(=O)N2CCN(c3ccccc3)CC2)c1	-6%	1%	9	10%	-14%
CCN(Cc1ccccc1)S(=O)(=O)c1ccc(C(=O)Nc2nnc(C3CC3)o2)cc1	-15%	-17%	36	u	16µM*
Cc1cc(-c2ccc(C)c(S(=O)(=O)NCCCN3CCN(c4ccccc4)CC3)c2)on1	u	-11%	-7	u	23µM*
Cc1ccccc1CN1CCN(Cc2cc(=O)c3ccccc3[nH]2)CC1CCO (stereo unspecified)	6%	5%	19	-19%	-27%
Cc1cccc(NC(=O)CN2CCN(C(=O)CNC(=O)Cc3cccc4ccccc34)CC2)c1C	-12%	-5%	20	23µM*	10µM*
CC(C)Oc1ccc(C(=O)OC(C)C(=O)Nc2nc(-c3cccc([N+](=O)[O-])c3)cs2)cc1 (stereo unspecified)	-4%	-2%	-3	16µM*	26µM*
CCOc1ccc(NC(=O)CSC2=Nc3ccccc3C3=NC(CCC(=O)NCc4ccccc4)C(=O)N23)cc1 (stereo unspecified)	x	x	x	u	16µM*
Cc1cc(Cl)ccc1OCCCC(=O)N1CCN(S(=O)(=O)c2ccccc2)CC1	8%	-1%	-87*	u	u

High-throughput results deposited in PubChem BioAssay by National Center for Advancing Translational Sciences (NCATS).
